Growth data for seven molecules are collected here from PubChem BioAssay (NCI).

Holding throughout (assay): NCI-60 one-dose screen, 48 h (100 = growth as untreated, 0 = no growth, -100 = all killed)
What all share (details): 10 µM unless noted

Test [1] has as its system NCI-H23 lung.
In test [2] the test system is NCI-H226 lung.
In test [3] the test system is NCI-H322M lung.
The test system of test [4] is HOP-62 NSCLC.
For test [5], the system named is NCI-H460 lung.
Test [6] concerns HOP-92 NSCLC.
Test [7] concerns NCI-H522 lung.
The test system of test [8] is A549/ATCC NSCLC.
For test [9], the system named is 786-0 renal.
Test [10] deals with COLO 205 colon.
In test [11] the test system is DU-145 prostate.
For test [12], the system named is K-562 leukemia.
For test [13], the system named is MALME-3M melanoma.
Test [14] deals with MDA-MB-231 breast.
For test [15], the system named is RXF 393 renal.
Test [16] relates to SF-268 CNS.
For test [17], the system named is SF-295 CNS.
For test [18], the system named is SF-539 CNS.
The subject of test [19] is UACC-257 melanoma.
The subject of test [20] is M14 melanoma.

This is part of a sample that, as a whole, favours compounds with a hit. Of some 83,000 tested, about 20% had one in any assay.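 Step 1: grow cells in 96-well plates. Step 2: add test compound at a single concentration. Step 3: incubate 48 h. Step 4: record percent growth.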 A number with no mark means an inactive call. Active and inactive are the calls of the source. The calls were made as follows: active = growth percent below 10; inactive = the rest.

Consider `Cc1ccc2c(n1)C[C@H](C(C)(C)O)CC[C@H]2C`, for which the growth in test [1] is 103%; in test [2], 100%; in test [3] it was 98.5%; in test [4] it was 101%; in test [5], 108%; in [6], 97.7%. Besides, the growth is 94.3% in test [7]; 94.4% in [8]; 97.9% in test [9]; 111% in test [10]; 107% in [11]; 101% in [12]. In addition, the growth is 94.4% in test [13]; 97.1% in [14]; 114% in test [15]; 101% in test [16]; 93.4% in test [17]; 100% in [18]. Moreover, the growth in test [19] and in test [20] was 104% each time.
For `COc1ccc(-c2cc(-c3ccc(Cl)cc3)c(C#N)c(=O)n2CCCCC(=O)NO)cc1`, the growth in [1] was 84.9%; in [2], 77.2%; in test [3] it was 77.3%; in test [4], 66.5%; in test [5], 99.1%; in test [6], 87.2%. The growth in [7] is 58.8%; in [8], 82.7%; in test [9], 80.2%; in test [10], 86.3%; in [11] it was 78.2%; in test [12], 61.8%. The growth in test [13] was 73.3%; in test [14] it was 52.1%; in [15], 37.3%; in test [16], 85.2%; in test [17] it was 90.2%; in test [18], 82.5%. The growth in test [19] was 80%; in test [20], 72.6%.
For `O=C(CSc1nnc(-c2cc(-c3ccc(Cl)cc3)nc3ccccc23)n1-c1ccccc1)Nc1ccc(Cl)cc1`, the growth in test [1] was 99.7%; in test [2], 95%; in test [3], 102%; in [4], 114%; in [5], 100%; in test [6], 111%. Moreover, the growth in test [7] is 93.4%; in [8] it was 96.2%; in test [9] it was 96.8%; in test [10], 115%; in [11], 107%; in [12], 85.1%. The growth in test [13] is 107%; in test [14], 89.7%; in [15], 118%; in [16] it was 94%; in [17] it was 99.5%; in test [18], 111%. The growth is 96.2% in [19] and 109% in [20].
As to `COc1c(O[C@@H]2OC(CO)[C@H](O)[C@H](O)C2O)cc2oc3cc(O)c(CC=C(C)C)c(O)c3c(=O)c2c1CC=C(C)C` (stereo not given in full), the growth in [1] is 93.5%; in test [2], 86.6%; in [3], 103%; in [4], 79%; in test [5] it was 101%; in test [6], 81.1%. The growth is 64.6% in test [7]; 97.4% in test [8]; 106% in [9]; 96.3% in test [10]; 104% in test [11]; 68.5% in [12]. The growth is 104% in test [13]; 68.5% in test [14]; 110% in test [15]; 92.1% in test [16]; 93.2% in test [17]; 107% in [18]. Moreover, the growth in test [19] was 91.3%; in test [20] it was 86.2%.
Regarding `Oc1ccc(C(c2ccc(O)cc2)c2ccc(Cl)cn2)cc1`, the growth was -4.57% (active) in test [1]; -31% (active) in test [2]; -18.9% (active) in test [3]; 61.9% in test [4]; 103% in test [5]; -8.51% (active) in test [6]. For the same molecule, the growth was 57.6% in test [7]; 52.1% in test [8]; 86.8% in [9]; 4.91% (active) in test [10]; 56.7% in [11]; 71.8% in test [12]. The growth is 107% in test [13]; 77.1% in [14]; -57% (active) in [15]; 92.4% in test [16]; 30.9% in [17]; 83.4% in test [18]. The growth is 95.5% in test [19] and 85.5% in test [20].
Regarding `Cc1nc2ccccc2c(/C=C/c2ccc(Br)cc2)c1C(=O)/C=C/c1ccccc1`, the growth in test [1] is 8.31% (active); in test [2], 25.1%; in test [3], 35.3%; in [4] it was -35.1% (active); in [5] it was -56.4% (active); in test [6] it was 53.1%. Also, the growth in test [7] was -34.9% (active); in [8] it was 14.8%; in test [9] it was 2.23% (active); in test [10] it was -29.5% (active); in [11], -3.75% (active); in [12], 7.54% (active). The growth in [13] was -28.4% (active); in test [14], 11.9%; in test [15] it was -71.3% (active); in test [16], 51.9%; in [17], 4.22% (active); in test [18], -62.7% (active). In addition, the growth was -4.07% (active) in [19] and 6.49% (active) in [20].
Regarding `O=S(=O)(c1ccc(NCSc2nc3ccccc3s2)cc1)c1ccc(NCSc2nc3ccccc3s2)cc1`, the growth was 102% in test [1]; 87.8% in test [2]; 103% in [3]; 66.4% in [4]; 104% in test [5]; 70.7% in test [6]. The growth in [7] was 69.7%; in test [8], 91.1%; in test [9], 99.6%; in test [10] it was 97.1%; in [11], 106%; in [12], 77.3%. In addition, the growth in test [13] is 90.5%; in test [14] it was 86.4%; in test [15], 99.1%; in [16] it was 97.5%; in test [17], 98.6%; in test [18], 103%. Besides, the results for the growth in [19] and in [20] were 94.7% and 96.1%, respectively.
